The list is not random: actives were taken first. Their share in the collection is about 7%.
AHR activator: human AHR activation. AHR-responsive luciferase reporter cells, luminescence. actives 2.5% (n = 320,000). P35869. activation, % at 5 µM; in the data active = activation above about 47%
KLK7 zymogen act: activators of human kallikrein-7 zymogen | P49862 | purified proKLK7, EDANS-DABCYL substrate fluorescence; 100% is mature enzyme control, 0% vehicle | activation, % at 7 µM | actives 0.9% (n = 370,000);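 active = activation above the mean of all tested compounds plus 3 SD, computed per campaign excluding outliers beyond control limits, cut at about 13% in these data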
Target sequence (P49862 whole entry, looked up): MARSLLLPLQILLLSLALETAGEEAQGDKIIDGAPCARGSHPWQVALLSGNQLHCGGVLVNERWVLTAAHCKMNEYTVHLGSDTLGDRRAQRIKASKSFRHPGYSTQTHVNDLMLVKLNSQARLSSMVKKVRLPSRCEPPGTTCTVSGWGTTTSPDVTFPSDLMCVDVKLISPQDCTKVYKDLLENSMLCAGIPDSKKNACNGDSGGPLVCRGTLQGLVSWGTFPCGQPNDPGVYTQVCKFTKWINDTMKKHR
ADAM10 inh: ADAM10 inhibition, QFRET primary screen; O14672; recombinant ADAM10, EDANS/DABCYL FRET peptide cleavage, 3 h; inhibition, % at 7 µM; actives 0.62% (n = 370,000); AID 720582;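 active = inhibition above a per-campaign cutoff equal to the mean of compounds falling between control-based bounds plus 3 SD, cut at about 20% in these data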
rCAG binder: molecules binding r(CAG) RNA repeats; r(CAG) RNA repeat, TO-PRO-1 dye displacement fluorescence; inhibition, % at 3 µM; actives 1.3% (n = 370,000);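 active = inhibition above the plate cutoff, the mean of all test compounds on that plate plus 3 SD, cut at about 35% in these data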;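 also: higher means more dye released from RNA so lower well fluorescence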
GRIN3A LBD mod: modulates the human NR3A ligand-binding domain | NR3A LBD differential scanning fluorimetry, Tm shift; 0% = protein alone, 100% = glycine-bound protein | Tm shift relative to glycine control, % at 25 µM | actives 2.5% (n = 340,000) | AID 1259313;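 active = melting temperature shift of at least 10% of the positive control shift, at one fixed dose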
ADAM17 inh: ADAM17 inhibition, QFRET primary screen; P78536; recombinant ADAM17, EDANS/DABCYL FRET peptide cleavage; inhibition, % at 6.95 µM; actives 0.83% (n = 370,000); AID 720648;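 active = inhibition above the mean of compounds lying between control limits plus 3 SD, set per campaign, cut at about 8.5% in these data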
A number is an active result; n = inactive; x = not tested or not shown.

SMILES	AHR activator	KLK7 zymogen act	ADAM10 inh	rCAG binder	GRIN3A LBD mod	ADAM17 inh
Cc1ccccc1CN1CCCCC(NC(=O)C(C)(C)C)C1=O (stereo not drawn)	x	n	n	n	x	n
Cc1nc2ccc(C(=O)N3CCN(C(=O)OCc4ccccc4)CC3)cc2n1C1CCCC1	x	n	n	n	x	n
CCCc1nnc(NS(=O)(=O)c2ccc(OC)cc2)s1	n	n	n	n	10.1	n
CC(C)N(Cc1nc(-c2ccc3c(c2)OCO3)no1)Cc1nccn1C	61	n	n	n	n	n
COc1ccccc1OCC(O)COC(N)=O (stereo not drawn)	n	n	n	n	12.9	n
Cc1ccc(NC(=O)CSc2ccc(C(N)=O)cc2[N+](=O)[O-])cc1	n	n	n	n	25	n
CC(C)CN1C(=O)[C@@]2(CC(=O)N(C)C2c2ccccc2)c2cc(-n3cc(CO)nn3)ccc21 (stereo partly drawn)	x	n	n	n	x	n
C/C(=N\Nc1ccc([N+](=O)[O-])cc1)c1ccc(-n2nncc2C)cc1	50	n	n	n	n	n
COc1ccc(NS(=O)(=O)c2cccc(C(=O)N/N=C/c3c(F)c(F)c(F)c(F)c3F)c2)cc1	x	n	n	n	11.9	n
COc1cccc(CNC(=O)[C@H]2CCCN2C(=O)[C@H]2CCCN2C(=O)c2cccs2)c1	x	n	n	n	x	n
Cc1cc(C)c(OCCCn2ccnc2)c(C)c1	x	n	n	n	n	n
Nn1c(SCC(=O)Nc2ccc3c(c2)OCCO3)nnc1-c1ccncc1	n	n	n	n	17	n
CC(=O)OCCN1C(=O)c2cccnc2C1=O	n	n	n	n	12.8	n
O=C(/C=C\Nc1ccccc1Br)c1ccc2c(c1)OCO2	n	n	n	n	36	n
COc1ccccc1-c1csc(NC(=O)c2ccc(N3C(=O)CCC3=O)cc2)n1	n	n	n	n	34	n
COc1ccc(CN2CCC(Oc3ccc(C(=O)N4CCCC4)cc3)CC2)c(F)c1	n	n	n	n	n	n
Cc1ccccc1NC(=O)Nc1ccc2c(c1)OCO2	68.2	n	n	n	n	n
CCN1CCCCC(NC(=O)c2cc(OC)c(OC)c(OC)c2)C1=O (stereo not drawn)	x	n	n	n	x	n
O=C(Cn1c2c(sc1=O)C1c3ccccc3OCC1CS2)Nc1ccc(Cl)c(Cl)c1 (stereo not drawn)	n	n	n	n	24	n
CCSc1nnc(NC(=O)CC)s1	n	n	n	n	n	n
COc1ccc(-c2cn3c4c(sc3n2)CCCC4)cc1	68	n	n	n	n	n
CCCN1CCCCC(NC(C)=O)C1=O (stereo not drawn)	x	n	n	n	x	n
O=C(/C=C/c1ccccc1)NCCSCc1ccc(Cl)cc1	n	n	n	n	12	n
O=C(Nc1ccc(N2C(=O)[C@@H]3[C@H](C2=O)[C@@H]2C=C[C@H]3C2)c(Cl)c1)c1ccccn1	x	x	n	x	x	n
Cc1nn(-c2ccccc2)c(N2CCCC2)c1/C=N/NC(=O)c1cccc(S(=O)(=O)Nc2ccc(Cl)cc2)c1	n	n	n	n	13.4	n
SMILES	AHR activator	KLK7 zymogen act	ADAM10 inh	rCAG binder	GRIN3A LBD mod	ADAM17 inh
CCCCN1CC(N2CCCC2)CS1(=O)=O (stereo not drawn)	x	n	n	n	x	n
CC(=O)N(/N=C1\Sc2ccccc2C1=O)c1cccc(C)c1	76	n	n	n	n	n
COc1ccc(CCNC(=O)c2cc3c(=O)n4ccccc4nc3n(CCCN3CCOCC3)c2=N)cc1	n	n	n	n	n	n
Cc1nn(C)c(C(=O)Nc2ccc(Cl)c([N+](=O)[O-])c2)c1Cl	48	n	n	n	n	n
Fc1cccc(NCCc2c[nH]c3ccccc23)n1	n	n	n	n	15	n
COc1ccc2c(c1)N[C@@](CCN1C(=O)c3ccccc3C1=O)(c1[nH]c3ccccc3c1CCN1C(=O)c3ccccc3C1=O)C2=O	x	x	n	x	x	n
COc1ccc(Cl)c2c1[nH]c1nc(SCc3ccccn3)nnc12	59	n	n	n	n	n
CON(c1nc(Cl)nc(N(C)C)n1)S(=O)(=O)c1ccc(C)cc1	n	n	n	n	n	n
Cn1nccc1C(=O)Nc1ccc(Cl)cc1	n	n	n	n	n	n
CCNC(=S)N(Cc1ccc2c(c1)OCO2)C1CC(=O)N(c2ccc(OC)cc2)C1=O (stereo not drawn)	n	n	n	n	25.6	n
Cc1cc(C)n2c(SCC(O)=C(C#N)c3nc4ccccc4[nH]3)nnc2n1	x	n	n	n	n	n
CS(=O)(=O)c1ccc(Cl)c(NC(=O)c2ccc(-n3cncn3)c([N+](=O)[O-])c2)c1	x	n	n	n	x	n
COC(=O)[C@]12C[C@H](CC(=O)NCc3cccc4ccccc34)C(=O)N(Cc3ccc(Cl)cc3Cl)C1=C[C@H](C1CCCC1)O[C@@H]2C	x	n	n	n	x	n
O=C1C(NS(=O)(=O)c2ccccc2)=C(N2CCN(c3ccc(F)cc3)CC2)C(=O)c2ccccc21	65.7	n	n	n	n	n
COc1cccc(NC(=S)N(Cc2cccc(Br)c2)CC2CCC(C(=O)O)CC2)c1 (stereo not drawn)	n	n	n	n	17	n
COc1ccc(CCn2c(=N)c(C(=O)NCCN3CCOCC3)cc3c(=O)n4cccc(C)c4nc32)cc1OC	n	n	n	n	n	n
COc1ccc(N=NC2C(=O)N(c3ccccc3)N=C2C)cc1 (stereo not drawn)	51	n	n	n	n	n
CC(Oc1ccccc1)C(=O)N=Nc1c(O)[nH]c2ccc([N+](=O)[O-])cc12 (stereo not drawn)	63	n	n	n	n	n
CC(C)(C)OC(=O)N1CCC[C@@H]1C(=O)N1CCC[C@H]1C(=O)NCc1ccccc1	x	n	n	n	x	n
COc1ccccc1CCn1cnc2c3cc(C)ccc3n(C)c2c1=O	68	n	n	n	n	n
O=S1(=O)c2ccc(Br)cc2OC[C@H](Cc2ccccc2)N1Cc1cn(Cc2ccc(C(F)(F)F)cc2)nn1	x	n	n	n	x	n
C[C@H]1[C@@H](NCC2CCCCC2)CC[C@@]23CCCN2C(=O)CCC[C@@H]13	x	x	n	x	x	n
CCOC(=O)[C@@]12CCCC=C1N(CCc1ccc(Cl)cc1)C(=O)[C@H]2CC(=O)NCC12CC3CC(CC(C3)C1)C2	x	n	n	n	x	n
Nc1c(-c2ccccn2)cnn1-c1nc(-c2ccc(F)cc2)cs1	63	n	n	n	n	n
COc1cc([C@H]2OC[C@H]3[C@@H]2CO[C@@H]3c2ccc(O[C@H]3O[C@H](CO)[C@@H](O)[C@H](O)[C@H]3O)c(OC)c2)ccc1O[C@@H]1O[C@H](CO)[C@@H](O)[C@H](O)[C@H]1O	n	n	n	n	16	n
SMILES	AHR activator	KLK7 zymogen act	ADAM10 inh	rCAG binder	GRIN3A LBD mod	ADAM17 inh
Cc1cc(NS(=O)(=O)c2ccc(NC(=S)NC(=O)c3ccc(F)cc3)cc2)no1	n	n	n	n	14	n
N#Cc1ccc(S(=O)(=O)N2CCCc3nc(-c4ccccc4)ccc32)cc1	x	n	n	n	x	n
CCOC(=O)c1ccc(NC(=O)/C=C/c2cccs2)cc1	n	n	n	n	23.4	n
Nc1nc2c(Cl)ccc(Cl)c2s1	n	n	n	n	n	n
CCn1c(=O)n(CC(=O)N2CCC(C)CC2)c(=O)c2ccccc21	x	n	n	n	x	n
CC(=O)Nc1ccc(C(=O)OCC(=O)c2cccc([N+](=O)[O-])c2)cc1	n	n	n	n	n	n
Nc1ccccc1-c1nnc(-c2ccc(-c3ccccc3)cc2)o1	75.8	n	n	n	n	n

Screening data as filed in PubChem.
